The supplement of paper PMC10849652
The full data set covers some 8,800 targets. This sample favours those with a hit. About 0.5% of all pairs of compound and target were hits.

Compound: NC1(c2ccc(-c3nc4ccn5c(=O)[nH]nc5c4cc3-c3ccccc3)cc2)CCC1
Test: log2 fold change, soluble protein after heating vs DMSO (PISA); higher = thermal stabilisation; K562 lysate, 10 uM; active = over 0.2 and 3.5 SD of the protein, either way, in both replicates (recomputed)
Method in brief: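 K562 pellets were dounce-homogenised in PBS pH 7.4 with 1 mM MgCl2, and the crude extract at 1 mg/mL protein was treated with 10 μM compound for 30 min. Aliquots were heated for 3 min across 48°C-58°C, pooled, and brought to 0.5% NP-40 at 4°C; soluble protein was the supernatant after 21,000xg for 90 min. Soluble protein was quantified by TMTpro 16plex LC-MS/MS with channel sums equalised, and reported as log2 fold change in thermal stability against DMSO controls, with values from duplicates.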

Sequence of UniProt Q15653 (Q15653 whole entry, looked up): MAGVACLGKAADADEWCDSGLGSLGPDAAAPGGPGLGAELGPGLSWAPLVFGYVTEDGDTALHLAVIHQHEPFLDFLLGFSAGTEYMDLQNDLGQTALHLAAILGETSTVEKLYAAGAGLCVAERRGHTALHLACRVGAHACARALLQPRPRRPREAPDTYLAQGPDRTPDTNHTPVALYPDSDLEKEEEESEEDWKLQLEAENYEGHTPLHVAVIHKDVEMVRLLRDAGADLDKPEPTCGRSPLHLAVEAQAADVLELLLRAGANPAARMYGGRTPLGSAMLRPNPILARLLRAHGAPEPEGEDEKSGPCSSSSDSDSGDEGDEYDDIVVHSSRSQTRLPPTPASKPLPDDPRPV
Sequence of UniProt Q13469 (Q13469 whole entry, looked up): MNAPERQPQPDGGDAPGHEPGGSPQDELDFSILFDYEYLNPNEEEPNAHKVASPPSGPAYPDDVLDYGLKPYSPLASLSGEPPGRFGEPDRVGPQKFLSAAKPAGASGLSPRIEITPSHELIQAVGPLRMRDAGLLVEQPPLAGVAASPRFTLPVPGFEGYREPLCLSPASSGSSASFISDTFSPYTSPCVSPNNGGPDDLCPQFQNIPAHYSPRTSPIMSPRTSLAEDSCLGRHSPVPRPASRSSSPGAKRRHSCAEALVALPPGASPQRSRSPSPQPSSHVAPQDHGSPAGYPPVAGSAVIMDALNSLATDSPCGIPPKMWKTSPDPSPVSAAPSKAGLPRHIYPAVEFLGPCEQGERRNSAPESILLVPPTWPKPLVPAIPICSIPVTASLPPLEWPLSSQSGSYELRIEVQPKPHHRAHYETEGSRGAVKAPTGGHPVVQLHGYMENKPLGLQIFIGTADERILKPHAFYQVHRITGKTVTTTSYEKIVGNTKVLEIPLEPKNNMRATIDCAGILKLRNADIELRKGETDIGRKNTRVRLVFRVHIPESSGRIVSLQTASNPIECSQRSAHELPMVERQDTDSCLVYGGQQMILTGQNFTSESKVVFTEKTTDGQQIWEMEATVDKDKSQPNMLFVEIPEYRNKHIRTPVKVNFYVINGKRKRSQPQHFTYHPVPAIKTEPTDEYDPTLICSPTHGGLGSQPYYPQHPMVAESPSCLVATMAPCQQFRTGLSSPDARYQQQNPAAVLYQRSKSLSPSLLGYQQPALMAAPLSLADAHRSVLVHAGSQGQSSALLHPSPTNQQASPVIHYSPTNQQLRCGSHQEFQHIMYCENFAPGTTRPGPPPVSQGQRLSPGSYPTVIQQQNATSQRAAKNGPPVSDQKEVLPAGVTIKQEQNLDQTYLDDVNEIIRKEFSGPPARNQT
Sequence of UniProt Q96NT1 (Q96NT1 whole entry, looked up): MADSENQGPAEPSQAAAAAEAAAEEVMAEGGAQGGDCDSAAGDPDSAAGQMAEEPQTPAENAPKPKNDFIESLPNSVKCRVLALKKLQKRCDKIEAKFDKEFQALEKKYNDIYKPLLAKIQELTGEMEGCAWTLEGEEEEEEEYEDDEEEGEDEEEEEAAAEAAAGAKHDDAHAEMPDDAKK
Sequence of UniProt Q8NCF5 (Q8NCF5 whole entry, looked up): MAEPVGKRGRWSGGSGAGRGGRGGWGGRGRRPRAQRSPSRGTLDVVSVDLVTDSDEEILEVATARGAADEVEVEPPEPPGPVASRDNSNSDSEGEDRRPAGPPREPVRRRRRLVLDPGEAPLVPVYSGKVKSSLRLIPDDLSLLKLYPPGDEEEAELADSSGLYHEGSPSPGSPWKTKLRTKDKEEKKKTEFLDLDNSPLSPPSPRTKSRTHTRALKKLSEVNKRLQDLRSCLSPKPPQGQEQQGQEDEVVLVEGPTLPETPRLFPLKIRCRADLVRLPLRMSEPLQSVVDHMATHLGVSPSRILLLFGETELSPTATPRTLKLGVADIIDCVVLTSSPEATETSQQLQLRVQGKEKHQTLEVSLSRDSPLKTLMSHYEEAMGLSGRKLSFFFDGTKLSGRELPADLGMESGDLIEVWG
Sequence of UniProt Q9BPZ3 (Q9BPZ3 whole entry, looked up): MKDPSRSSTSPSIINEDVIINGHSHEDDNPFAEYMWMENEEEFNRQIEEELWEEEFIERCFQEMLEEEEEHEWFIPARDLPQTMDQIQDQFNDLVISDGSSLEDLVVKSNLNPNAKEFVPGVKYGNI
Sequence of UniProt Q9NQR4 (Q9NQR4 whole entry, looked up): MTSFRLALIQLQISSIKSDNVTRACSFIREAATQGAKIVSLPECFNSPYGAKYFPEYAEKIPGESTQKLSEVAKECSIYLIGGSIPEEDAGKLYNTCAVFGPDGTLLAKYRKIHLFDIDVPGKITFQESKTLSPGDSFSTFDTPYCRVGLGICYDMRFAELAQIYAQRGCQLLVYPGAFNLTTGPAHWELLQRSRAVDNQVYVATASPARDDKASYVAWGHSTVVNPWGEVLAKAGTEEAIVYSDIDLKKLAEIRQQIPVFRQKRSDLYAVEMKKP
Sequence of UniProt Q9Y6C9 (Q9Y6C9 whole entry, looked up): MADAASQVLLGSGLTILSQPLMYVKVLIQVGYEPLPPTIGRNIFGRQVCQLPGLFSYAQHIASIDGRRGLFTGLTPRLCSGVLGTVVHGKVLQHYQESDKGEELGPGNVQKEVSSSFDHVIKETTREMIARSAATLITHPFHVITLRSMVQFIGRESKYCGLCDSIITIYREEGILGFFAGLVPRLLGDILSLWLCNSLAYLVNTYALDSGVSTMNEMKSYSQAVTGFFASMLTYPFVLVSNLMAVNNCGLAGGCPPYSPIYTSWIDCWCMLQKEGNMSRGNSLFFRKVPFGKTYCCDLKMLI
Sequence of UniProt Q15021 (Q15021 whole entry, looked up): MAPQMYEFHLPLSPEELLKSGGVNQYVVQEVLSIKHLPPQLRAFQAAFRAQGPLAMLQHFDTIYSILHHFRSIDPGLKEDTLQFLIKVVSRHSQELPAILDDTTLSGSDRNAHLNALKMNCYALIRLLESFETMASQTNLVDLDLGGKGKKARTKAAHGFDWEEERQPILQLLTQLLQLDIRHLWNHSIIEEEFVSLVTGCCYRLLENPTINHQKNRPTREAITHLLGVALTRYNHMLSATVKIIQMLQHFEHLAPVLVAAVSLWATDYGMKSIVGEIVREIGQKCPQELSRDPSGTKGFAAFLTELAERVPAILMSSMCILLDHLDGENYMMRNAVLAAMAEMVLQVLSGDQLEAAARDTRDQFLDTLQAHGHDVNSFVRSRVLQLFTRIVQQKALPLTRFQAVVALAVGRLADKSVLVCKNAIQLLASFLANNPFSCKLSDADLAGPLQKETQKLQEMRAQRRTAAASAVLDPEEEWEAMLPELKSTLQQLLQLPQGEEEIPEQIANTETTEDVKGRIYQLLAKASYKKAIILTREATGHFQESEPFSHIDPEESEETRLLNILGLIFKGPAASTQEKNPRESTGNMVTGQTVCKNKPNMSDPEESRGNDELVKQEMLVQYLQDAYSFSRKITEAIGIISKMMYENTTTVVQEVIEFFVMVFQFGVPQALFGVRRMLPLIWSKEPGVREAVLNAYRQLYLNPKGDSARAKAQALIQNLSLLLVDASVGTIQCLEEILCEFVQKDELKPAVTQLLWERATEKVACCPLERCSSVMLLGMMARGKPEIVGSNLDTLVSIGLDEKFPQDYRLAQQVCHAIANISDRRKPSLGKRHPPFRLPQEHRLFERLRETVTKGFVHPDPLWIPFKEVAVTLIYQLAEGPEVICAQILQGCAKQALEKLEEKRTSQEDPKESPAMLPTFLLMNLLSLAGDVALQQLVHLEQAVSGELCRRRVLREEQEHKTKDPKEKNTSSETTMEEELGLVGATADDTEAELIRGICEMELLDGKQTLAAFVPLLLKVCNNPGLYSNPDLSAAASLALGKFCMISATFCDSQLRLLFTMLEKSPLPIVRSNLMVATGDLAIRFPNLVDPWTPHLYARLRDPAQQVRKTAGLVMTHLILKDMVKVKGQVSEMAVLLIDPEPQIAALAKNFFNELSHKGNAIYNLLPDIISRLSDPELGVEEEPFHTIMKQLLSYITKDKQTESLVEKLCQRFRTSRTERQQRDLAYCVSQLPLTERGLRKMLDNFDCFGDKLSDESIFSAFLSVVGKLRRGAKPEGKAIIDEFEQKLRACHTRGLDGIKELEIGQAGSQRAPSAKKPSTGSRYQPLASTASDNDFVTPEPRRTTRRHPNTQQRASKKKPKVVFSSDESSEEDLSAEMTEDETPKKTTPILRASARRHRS
Sequence of UniProt Q9BSD7 (Q9BSD7 whole entry, looked up): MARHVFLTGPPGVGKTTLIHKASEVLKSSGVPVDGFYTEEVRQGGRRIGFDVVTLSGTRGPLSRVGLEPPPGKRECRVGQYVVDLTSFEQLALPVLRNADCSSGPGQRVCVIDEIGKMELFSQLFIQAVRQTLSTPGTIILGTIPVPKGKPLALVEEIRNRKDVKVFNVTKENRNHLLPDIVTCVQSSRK
Sequence of UniProt P08651 (P08651 whole entry, looked up): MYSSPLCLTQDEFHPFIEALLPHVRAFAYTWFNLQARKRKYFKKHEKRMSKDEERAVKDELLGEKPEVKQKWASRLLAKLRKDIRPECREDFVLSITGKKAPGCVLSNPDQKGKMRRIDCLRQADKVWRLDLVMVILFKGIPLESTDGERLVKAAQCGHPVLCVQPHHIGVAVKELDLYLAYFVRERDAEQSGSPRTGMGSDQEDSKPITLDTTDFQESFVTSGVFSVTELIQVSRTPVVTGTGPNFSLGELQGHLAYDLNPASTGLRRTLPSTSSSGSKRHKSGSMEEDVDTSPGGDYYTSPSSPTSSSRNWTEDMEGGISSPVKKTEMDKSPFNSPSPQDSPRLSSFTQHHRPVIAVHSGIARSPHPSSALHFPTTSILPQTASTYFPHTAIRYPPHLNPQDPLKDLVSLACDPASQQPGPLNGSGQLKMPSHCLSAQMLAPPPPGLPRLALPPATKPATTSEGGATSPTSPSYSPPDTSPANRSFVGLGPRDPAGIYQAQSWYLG
Sequence of UniProt Q15843 (Q15843 whole entry, looked up): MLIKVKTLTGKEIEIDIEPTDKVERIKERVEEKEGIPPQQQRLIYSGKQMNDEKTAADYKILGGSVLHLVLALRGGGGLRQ
Sequence of UniProt Q99417 (Q99417 whole entry, looked up): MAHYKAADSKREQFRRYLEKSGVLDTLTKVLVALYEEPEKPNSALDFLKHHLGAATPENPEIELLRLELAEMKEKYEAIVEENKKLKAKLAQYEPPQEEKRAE

log2 fold change, inactive:
NTPCR (UniProt Q9BSD7) -0.027, MTHFD1L (UniProt B7ZM99) -0.017, NOA1 (UniProt Q8NC60) -0.001, NT5DC2 isoform 2 (UniProt Q9H857) -0.011, OTUD7B (UniProt Q6GQQ9) -0.095, NADK2 (UniProt Q4G0N4) 0.03, NTMT1 (UniProt Q9BV86) -0.002, OSGEP (UniProt Q9NPF4) 0.03, NDUFA4 (UniProt O00483) 0.019, NUB1 (UniProt Q9Y5A7) -0.002, NFATC2 (UniProt Q13469) -0.023, ORC2 (UniProt Q13416) -0.029, NELFCD (UniProt Q8IXH7) -0.031, NMRAL1 (UniProt Q9HBL8) 0.045, PAIP2 (UniProt Q9BPZ3) -0.018, NCAPD2 (UniProt Q15021) -0.009, NEDD8 (UniProt Q15843) 0.018, NFIC (UniProt P08651) 0.016, NELFA (UniProt Q9H3P2) -0.014, NLRP2 (UniProt Q9NX02) 0.026, OSBPL6 isoform 5 (UniProt Q9BZF3) -0.238, MTCH2 (UniProt Q9Y6C9) 0.001, NAA38 isoform 2 (UniProt Q9BRA0) -0.019, NAP1L5 (UniProt Q96NT1) 0.005, MT-ND1 (UniProt P03886) -0.059, NFATC2IP (UniProt Q8NCF5) 0.03, MYCBP (UniProt Q99417) 0.029, NIT2 (UniProt Q9NQR4) -0.023, NEBL (UniProt O76041) -0.03, NFKBIB (UniProt Q15653) -0.08, NEK7 (UniProt Q8TDX7) 0.01, NCOR1 (UniProt O75376) 0.003, ORC3 isoform 2 (UniProt Q9UBD5) -0.079, NCK1 (UniProt P16333) 0.008, NFATC1 (UniProt O95644) -0.058
